Structures are written as SMILES. Records with an inconclusive call do not appear. The source made the active and inactive calls. Calls come from the whole dose curve.

Sequence of Peroxisome proliferator-activated receptor delta (Homo sapiens) (Q03181 whole entry, looked up): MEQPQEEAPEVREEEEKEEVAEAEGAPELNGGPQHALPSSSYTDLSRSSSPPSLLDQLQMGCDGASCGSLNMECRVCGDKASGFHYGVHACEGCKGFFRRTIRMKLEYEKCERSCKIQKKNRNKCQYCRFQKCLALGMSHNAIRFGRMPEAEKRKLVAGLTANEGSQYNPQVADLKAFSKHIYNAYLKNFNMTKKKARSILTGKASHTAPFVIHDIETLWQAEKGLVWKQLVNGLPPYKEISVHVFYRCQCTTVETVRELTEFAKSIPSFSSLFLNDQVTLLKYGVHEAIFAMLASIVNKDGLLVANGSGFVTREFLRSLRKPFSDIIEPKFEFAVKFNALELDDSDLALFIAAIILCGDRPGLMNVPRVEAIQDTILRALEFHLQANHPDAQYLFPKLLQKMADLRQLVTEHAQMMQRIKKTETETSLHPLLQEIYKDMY

This test has as its target Peroxisome proliferator-activated receptor delta (Homo sapiens) (UniProt Q03181). Put plainly: qHTS assay to identify small molecule agonists of the peroxisome proliferator-activated receptor delta (PPARd) signaling pathway (AID 743212). The following applies: HEK293H PPARd-UAS-bla, beta-lactamase FRET ratio, 17 h; series mostly up to 62.6 µM. The text has this: U.S. Tox21 Program National Center for Advancing Translational Sciences [NCATS] NIH Chemical Genomics Center [NCGC] U.S. Environmental Protection Agency [EPA] National Institutes of Environmental Health Sciences [NIEHS] National Toxicology Program [NTP] U.S. Food and Drug Administration [FDA] Tox21 Assay Overview: The peroxisome proliferator-activated receptors (PPARs) are lipid-activated transcription factors of the nuclear receptor superfamily with three distinct subtypes namely PPAR alpha, PPAR delta (PPARd) and PPAR gamma. All these subtypes heterodimerizes with Retinoid X receptor (RXR) and have different physiological functions. […] To identify the compounds that activate PPAR-delta signaling, GeneBLAzer PPAR delta UAS-bla HEK293H cell line (Invitrogen, Carlsbad, CA, USA) containing a beta-lactamase reporter gene under the control of an Upstream Activator Sequence (UAS) was used to screen the Tox21 compound library.
Tox21 Assay Protocol Summary: PPARd-bla cells were dispensed at 3000 cells/6uL/well in 1536-well black wall/clear bottom plates using a Multidrop Combi (Thermo Fisher Scientific, Waltham, MA) dispenser. After the assay plates were incubated at 37 C and 5% CO2 for 5 h, 23 nL of compounds dissolved in DMSO, positive controls or DMSO only was transferred to the assay plate by a Pintool station (Kalypsys, San Diego, CA). The assay plates were incubated at 37C for 17 h. After 1 uL of LiveBLAzerTM B/G FRET substrate was added using a Bioraptr Flying Reagent Dispenser (FRD) workstation (Beckman Coulter, Indianapolis, IN, USA), the plates were incubated at room temperature for 2 h, and fluorescence intensity was measured by an Envision plate reader (PerkinElmer, Shelton, CT).
A general note: In qHTS, concentration-response curves come from the screen itself.
Regarding `NC(=O)c1c(Cl)cccc1Cl`, the outcome was inactive.

`CCN1CCN(c2cc3c(cc2F)c(=O)c(C(=O)O)cn3C2CC2)CC1`: the outcome was inactive.

For the molecule `O=C(O)c1cccc(C(=O)O)n1`, the result was inactive. In the case of `NC1CCN(c2cccc(Cl)n2)CC1`, the outcome was inactive. Under `CC(C)COC(=O)c1ccccc1O` stands “inactive”; under `C=CCSCC1Nc2cc(Cl)c(S(N)(=O)=O)cc2S(=O)(=O)N1` (stereo not given), “inactive”.

`CCCCCCOC(=O)c1ccccc1O`: the outcome was inactive. Under `NC(=O)Nc1nc2ccccc2[nH]1` stands “inactive”. Under `Cc1cc(C)cc(OCC2CNC(=O)O2)c1` (stereo not given) stands “inactive”; under `CC(C)CCCC(C)NCCC(C)C` (stereo not given), “inactive”. Under `CNC(=O)c1c(I)c(NC(=O)CCCCC(=O)Nc2c(I)c(C(=O)O)c(I)c(C(=O)NC)c2I)c(I)c(C(=O)O)c1I` stands “inactive”; under `CC1(C)OC(=O)Nc2ccc(Br)cc21`, “inactive”; under `Oc1ccc2c(c1)OC[C@@H](N1CCC(O)(c3ccc(F)cc3)CC1)[C@H]2O`, “inactive”. Consider `CN(C)C(=O)Nc1ccccc1`, for which the result was inactive. Take `CCCC(C)C(=O)O` (stereo not given): the result was inactive.

For the molecule `CCCCOCC(C)OCC(C)O` (stereo not given), the result was inactive. Under `C[C@H](O)C(=O)Nc1c(I)c(C(=O)NC(CO)CO)c(I)c(C(=O)NC(CO)CO)c1I` stands “inactive”; under `c1ccc(SCCSc2ccccc2)cc1`, “inactive”. Consider `CC(C)N1C(=O)c2ccccc2C1=O`, for which the outcome was inactive. Under `NC(N)=NS(=O)(=O)c1ccc(N)cc1` stands “inactive”; under `CC1=CC(=O)CCC1`, “inactive”; under `C=CCOc1nc(OCC=C)nc(OCC=C)n1`, “inactive”.

Consider `O=Cc1ccccc1[N+](=O)[O-]`, for which the outcome was inactive.

For `CCO[Si](C)(OCC)OCC`, the result was inactive.

Turning to `CCc1cc(S(=O)(=O)O)c2cc(C(C)C)cccc1-2`, the outcome was inactive. In the case of `CC(C)(O)c1ccccc1`, the outcome was inactive. Regarding `CC(C)CCCCCCN`, the outcome was inactive. Under `O=C(O)c1ccccc1-c1ccc(C(F)(F)F)cc1` stands “inactive”; under `COC(=O)C1=C(C)NC(C)=C(C(=O)OCC(C)=O)C1c1ccccc1[N+](=O)[O-]` (stereo not given), “inactive”; under `C(=C(c1ccccc1)c1ccccc1)c1ccccc1`, “inactive”. Under `CC(C)[C@H](N)C(=O)OCCOCn1cnc2c(=O)[nH]c(N)nc21` stands “inactive”; under `CCCCCCCCCCCCCCCCCC(=O)OCCCCCCCCCCCCCC(C)C`, “inactive”. Regarding `NC(=O)c1ncn([C@@H]2O[C@H](CO)[C@@H](O)[C@H]2O)c1O`, the outcome was inactive. Under `CCC(C)OC(=O)N1CCCCC1CCO` (stereo not given) stands “inactive”.

With `CCCCCCCCN(C)CCCCCCCC`, the outcome was inactive.

For `NS(=O)(=O)c1cc(C2(O)NC(=O)c3ccccc32)ccc1Cl` (stereo not given), the outcome was inactive. Under `Cc1onc(-c2ccccc2)c1-c1ccc(S(N)(=O)=O)cc1` stands “inactive”; under `CCCCCOC(=O)Nc1nc(=O)n([C@@H]2O[C@H](C)[C@@H](O)[C@H]2O)cc1F`, “inactive”; under `O=C(O)C1CCC1`, “inactive”. Under `CSc1ccc(C=O)cc1` stands “inactive”.
